Reference: ChEMBL document CHEMBL1961873, “Compounds: GSK PKIS; Assays: Nanosyn kinase panel” (2012)

Key:
[1] = molecular target: T1, Tyrosine-protein kinase receptor TYRO3 (Homo sapiens) (UniProt Q06418); details: at 1 µM
T1 sequence (whole entry): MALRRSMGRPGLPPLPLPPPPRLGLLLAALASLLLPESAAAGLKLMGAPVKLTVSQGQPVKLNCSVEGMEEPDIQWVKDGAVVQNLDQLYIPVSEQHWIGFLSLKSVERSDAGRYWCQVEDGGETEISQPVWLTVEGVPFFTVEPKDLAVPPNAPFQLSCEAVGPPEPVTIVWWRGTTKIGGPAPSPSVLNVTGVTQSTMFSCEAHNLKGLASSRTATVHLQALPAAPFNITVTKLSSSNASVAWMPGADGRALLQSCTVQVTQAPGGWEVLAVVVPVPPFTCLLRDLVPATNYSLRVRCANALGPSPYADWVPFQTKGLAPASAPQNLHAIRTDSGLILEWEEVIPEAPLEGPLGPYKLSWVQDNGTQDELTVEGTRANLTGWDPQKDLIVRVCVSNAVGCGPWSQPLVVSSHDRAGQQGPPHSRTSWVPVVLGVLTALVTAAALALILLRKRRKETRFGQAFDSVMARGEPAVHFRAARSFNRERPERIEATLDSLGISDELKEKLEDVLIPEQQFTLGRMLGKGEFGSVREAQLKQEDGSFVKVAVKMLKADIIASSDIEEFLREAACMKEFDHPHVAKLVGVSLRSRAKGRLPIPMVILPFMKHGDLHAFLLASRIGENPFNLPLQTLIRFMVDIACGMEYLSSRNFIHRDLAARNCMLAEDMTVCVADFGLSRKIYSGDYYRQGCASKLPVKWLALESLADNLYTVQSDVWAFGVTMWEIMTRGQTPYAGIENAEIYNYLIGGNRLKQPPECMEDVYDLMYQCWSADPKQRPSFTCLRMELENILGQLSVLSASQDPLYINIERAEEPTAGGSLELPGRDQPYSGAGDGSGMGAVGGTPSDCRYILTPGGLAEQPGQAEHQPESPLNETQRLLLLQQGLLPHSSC

[2] = molecular target: Tyrosine-protein kinase Yes (Homo sapiens) (UniProt P07947); details: at 0.1 µM
Sequence of Tyrosine-protein kinase Yes (Homo sapiens) (P07947 2-543 limits assumed): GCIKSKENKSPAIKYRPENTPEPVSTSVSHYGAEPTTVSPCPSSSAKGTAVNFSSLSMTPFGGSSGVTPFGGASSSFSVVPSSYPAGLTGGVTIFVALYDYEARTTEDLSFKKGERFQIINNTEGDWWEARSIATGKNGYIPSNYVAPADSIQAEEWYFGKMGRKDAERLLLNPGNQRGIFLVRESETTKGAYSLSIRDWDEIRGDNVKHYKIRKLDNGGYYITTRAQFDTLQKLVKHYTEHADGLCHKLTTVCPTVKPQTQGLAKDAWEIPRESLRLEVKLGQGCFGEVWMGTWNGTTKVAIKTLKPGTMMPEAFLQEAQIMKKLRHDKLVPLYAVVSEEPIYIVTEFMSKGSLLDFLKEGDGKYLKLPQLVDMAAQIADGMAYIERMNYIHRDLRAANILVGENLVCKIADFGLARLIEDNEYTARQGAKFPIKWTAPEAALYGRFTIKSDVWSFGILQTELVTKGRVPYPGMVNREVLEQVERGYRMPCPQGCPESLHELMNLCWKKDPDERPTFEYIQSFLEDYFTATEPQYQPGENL

[3] = molecular target: Tyrosine-protein kinase Yes (Homo sapiens) (UniProt P07947); details: at 1 µM
[4] = molecular target: T2, Tyrosine-protein kinase ZAP-70 (Homo sapiens) (UniProt P43403); details: at 0.1 µM
T2 sequence (whole entry): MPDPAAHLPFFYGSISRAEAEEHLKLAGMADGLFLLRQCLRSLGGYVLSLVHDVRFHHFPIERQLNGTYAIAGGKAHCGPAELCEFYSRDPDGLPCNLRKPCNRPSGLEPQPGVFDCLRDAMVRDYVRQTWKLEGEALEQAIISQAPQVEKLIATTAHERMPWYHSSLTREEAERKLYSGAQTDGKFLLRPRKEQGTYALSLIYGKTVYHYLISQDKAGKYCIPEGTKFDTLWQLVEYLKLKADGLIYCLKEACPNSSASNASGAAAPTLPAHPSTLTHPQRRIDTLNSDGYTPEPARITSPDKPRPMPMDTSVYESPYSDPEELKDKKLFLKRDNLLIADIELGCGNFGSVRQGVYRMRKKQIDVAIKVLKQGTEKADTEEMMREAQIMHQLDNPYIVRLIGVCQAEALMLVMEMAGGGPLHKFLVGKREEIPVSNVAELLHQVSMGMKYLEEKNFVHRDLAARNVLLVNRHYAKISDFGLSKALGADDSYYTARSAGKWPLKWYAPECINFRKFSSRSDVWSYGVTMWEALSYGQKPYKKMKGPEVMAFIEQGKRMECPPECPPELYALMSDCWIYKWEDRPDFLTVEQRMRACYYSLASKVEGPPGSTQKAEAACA

[5] = molecular target: T2, Tyrosine-protein kinase ZAP-70 (Homo sapiens); details: at 1 µM
[6] = molecular target: Serine/threonine-protein kinase B-raf (Homo sapiens) (UniProt P15056); details: at 0.1 µM
Sequence of Serine/threonine-protein kinase B-raf (Homo sapiens) (P15056 whole entry): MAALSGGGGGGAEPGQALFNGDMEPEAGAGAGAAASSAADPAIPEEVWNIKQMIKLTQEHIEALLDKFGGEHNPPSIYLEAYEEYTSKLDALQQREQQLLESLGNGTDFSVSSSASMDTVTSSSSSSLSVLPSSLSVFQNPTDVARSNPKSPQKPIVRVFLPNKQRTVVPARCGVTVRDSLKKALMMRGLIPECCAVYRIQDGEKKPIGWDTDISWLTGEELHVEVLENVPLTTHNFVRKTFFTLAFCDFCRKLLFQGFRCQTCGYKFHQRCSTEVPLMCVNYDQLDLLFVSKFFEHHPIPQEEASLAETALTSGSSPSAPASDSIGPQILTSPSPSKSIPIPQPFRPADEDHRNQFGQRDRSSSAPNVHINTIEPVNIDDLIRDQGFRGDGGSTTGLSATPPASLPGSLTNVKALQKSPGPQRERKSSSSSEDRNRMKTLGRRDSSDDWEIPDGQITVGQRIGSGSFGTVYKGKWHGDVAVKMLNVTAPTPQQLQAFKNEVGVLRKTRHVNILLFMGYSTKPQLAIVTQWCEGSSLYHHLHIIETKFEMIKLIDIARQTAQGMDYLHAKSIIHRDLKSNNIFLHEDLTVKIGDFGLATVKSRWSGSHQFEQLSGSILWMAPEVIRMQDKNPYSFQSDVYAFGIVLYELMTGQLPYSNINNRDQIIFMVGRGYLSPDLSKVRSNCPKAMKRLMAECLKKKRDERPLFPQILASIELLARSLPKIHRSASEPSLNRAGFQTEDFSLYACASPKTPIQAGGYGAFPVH

[7] = molecular target: Serine/threonine-protein kinase B-raf (Homo sapiens) (UniProt P15056); details: at 1 µM
[8] = tested on: Serine/threonine-protein kinase B-raf (Homo sapiens), P15056 [V600E]; details: at 0.1 µM
Sequence of Serine/threonine-protein kinase B-raf (Homo sapiens), P15056 [V600E] (P15056 whole entry V600E): as the sequence (P15056 whole entry) above, with V600E counted along it

[9] = tested on: Serine/threonine-protein kinase B-raf (Homo sapiens), P15056 [V600E]; details: at 1 µM
[10] = molecular target: RAF proto-oncogene serine/threonine-protein kinase (Homo sapiens) (UniProt P04049); details: at 0.1 µM;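 further: values are mean CRAF kinase inhibition from profiling of the GSK Published Kinase Inhibitor Set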
Sequence of RAF proto-oncogene serine/threonine-protein kinase (Homo sapiens) (P04049 whole entry): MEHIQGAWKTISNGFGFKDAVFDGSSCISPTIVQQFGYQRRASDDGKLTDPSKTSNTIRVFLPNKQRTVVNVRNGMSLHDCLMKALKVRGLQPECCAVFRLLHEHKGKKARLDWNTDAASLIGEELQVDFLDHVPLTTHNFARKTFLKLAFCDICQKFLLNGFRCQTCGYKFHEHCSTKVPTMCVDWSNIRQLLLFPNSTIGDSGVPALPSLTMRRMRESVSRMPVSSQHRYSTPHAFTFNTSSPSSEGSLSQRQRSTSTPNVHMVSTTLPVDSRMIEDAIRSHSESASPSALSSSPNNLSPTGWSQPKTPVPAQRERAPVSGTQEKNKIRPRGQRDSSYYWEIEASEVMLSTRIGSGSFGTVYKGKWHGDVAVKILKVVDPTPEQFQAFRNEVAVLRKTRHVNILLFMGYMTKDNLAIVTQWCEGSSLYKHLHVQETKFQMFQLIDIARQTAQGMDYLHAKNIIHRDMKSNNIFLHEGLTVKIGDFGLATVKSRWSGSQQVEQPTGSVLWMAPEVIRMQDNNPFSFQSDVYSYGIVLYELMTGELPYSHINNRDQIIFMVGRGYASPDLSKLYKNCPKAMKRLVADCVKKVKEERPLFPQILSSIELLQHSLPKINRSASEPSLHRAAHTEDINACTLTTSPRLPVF

**Q.** What does the source list for `CCc1cccc(NC(=O)Nc2ccc(Oc3ccc4nc(NC(=O)OC)[nH]c4c3)cc2)c1`?
**A.** inhibition [1]: 21.4%; inhibition [2]: 0.83%; inhibition [3]: -1.93%; inhibition [4]: 0.4%; inhibition [5]: -1.32%; inhibition [6]: 9.12%; inhibition [7]: 12.2%; inhibition [8]: 9.23%; inhibition [9]: 13.8%; inhibition [10]: -5.43%

**Q.** What does the source list for `Cc1nnc(-c2ccc(C)c(-c3ccc(C(=O)Nc4cccc(C#N)c4)cc3)c2)o1`?
**A.** inhibition [1]: 1.98%; inhibition [2]: 1.42%; inhibition [3]: 5.81%; inhibition [4]: 2.77%; inhibition [5]: 3.12%; inhibition [6]: 3.86%; inhibition [7]: 3.97%; inhibition [8]: 3.34%; inhibition [9]: 3.85%; inhibition [10]: -4.37%

**Q.** How did the inhibition [1] turn out when `Fc1cccc(COc2ccc(Nc3ncnc4cc(-c5ccc[nH]5)sc34)cc2Cl)c1` was run?
**A.** Its inhibition is 3.81%.

**Q.** What about the inhibition [2] of the same compound?
**A.** The inhibition was 2.17%.

**Q.** And the inhibition [3]?
**A.** Its inhibition is 9.41%.

**Q.** What about the inhibition [4] of the same compound?
**A.** Its inhibition is -0.46%.

**Q.** What about the inhibition [5] of the same compound?
**A.** The inhibition was -0.93%.

**Q.** What about the inhibition [6] of the same compound?
**A.** Its inhibition is 3.64%.

**Q.** And the inhibition [7]?
**A.** Its inhibition is 2.48%.

**Q.** And the inhibition [8]?
**A.** Its inhibition is 3.55%.

**Q.** What about the inhibition [9] of the same compound?
**A.** The inhibition was 2.69%.

**Q.** What about the inhibition [10] of the same compound?
**A.** The inhibition was 5.88%.

**Q.** For `O=C(Nc1n[nH]c2nc(-c3ccco3)c(Br)cc12)C1CC1`, which inhibition [1] is on record?
**A.** The inhibition was 4.49%.

**Q.** What about the inhibition [2] of the same compound?
**A.** The inhibition was 4.26%.

**Q.** And the inhibition [3]?
**A.** Its inhibition is 13.8%.

**Q.** And the inhibition [4]?
**A.** The inhibition was 1.19%.

**Q.** What about the inhibition [5] of the same compound?
**A.** Its inhibition is 3.08%.

**Q.** And the inhibition [6]?
**A.** Its inhibition is 5.54%.

**Q.** And the inhibition [7]?
**A.** The inhibition was 5.7%.

**Q.** What about the inhibition [8] of the same compound?
**A.** Its inhibition is 6.02%.

**Q.** And the inhibition [9]?
**A.** The inhibition was 5.23%.

**Q.** What about the inhibition [10] of the same compound?
**A.** Its inhibition is 1.52%.

**Q.** How did the inhibition [1] turn out when `CCN1CCC(CC(=O)Nc2n[nH]c3nc(-c4cccs4)c(Br)cc23)CC1` was run?
**A.** Its inhibition is 0.12%.

**Q.** And the inhibition [2]?
**A.** The inhibition was -2.01%.

**Q.** And the inhibition [3]?
**A.** Its inhibition is 2.56%.

**Q.** And the inhibition [4]?
**A.** The inhibition was -3.15%.

**Q.** What about the inhibition [5] of the same compound?
**A.** The inhibition was -1.71%.

**Q.** And the inhibition [6]?
**A.** The inhibition was -3.34%.

**Q.** What about the inhibition [7] of the same compound?
**A.** The inhibition was -4.88%.

**Q.** What about the inhibition [8] of the same compound?
**A.** The inhibition was -3.29%.

**Q.** And the inhibition [9]?
**A.** Its inhibition is -4.51%.

**Q.** And the inhibition [10]?
**A.** The inhibition was 3.42%.

**Q.** What does the source list for `COc1ccc(-c2nn3ncccc3c2-c2ccnc(Nc3ccc(Cl)c(C(F)(F)F)c3)n2)cc1`?
**A.** inhibition [1]: 3.05%; inhibition [2]: 7.39%; inhibition [3]: 46.2%; inhibition [4]: 0.91%; inhibition [5]: -1.1%; inhibition [6]: 3.94%; inhibition [7]: 4.03%; inhibition [8]: 3.98%; inhibition [9]: 3.99%; inhibition [10]: -1.5%

**Q.** Which inhibition [1] does the source give for `COc1ccc(COc2ccc(Cc3cnc(N)nc3N)cc2OC)cc1` here?
**A.** The inhibition was 0.77%.

**Q.** What about the inhibition [2] of the same compound?
**A.** The inhibition was -0.39%.

**Q.** And the inhibition [3]?
**A.** Its inhibition is -3.3%.

**Q.** What about the inhibition [4] of the same compound?
**A.** The inhibition was 3.08%.

**Q.** What about the inhibition [5] of the same compound?
**A.** Its inhibition is 4.05%.

**Q.** And the inhibition [6]?
**A.** The inhibition was -1.31%.

**Q.** What about the inhibition [7] of the same compound?
**A.** The inhibition was -0.42%.

**Q.** And the inhibition [8]?
**A.** Its inhibition is -1.07%.

**Q.** What about the inhibition [9] of the same compound?
**A.** Its inhibition is 0.7%.

**Q.** What about the inhibition [10] of the same compound?
**A.** Its inhibition is 1.84%.

**Q.** Which inhibition [1] does the source give for `COc1cc2ncn(-c3cc(OCc4ccccc4C(F)(F)F)c(C(N)=O)s3)c2cc1OC` here?
**A.** The inhibition was 10.3%.

**Q.** And the inhibition [2]?
**A.** Its inhibition is 1.77%.

**Q.** What about the inhibition [3] of the same compound?
**A.** Its inhibition is 7.91%.

**Q.** What about the inhibition [4] of the same compound?
**A.** Its inhibition is -2.01%.

**Q.** And the inhibition [5]?
**A.** Its inhibition is -1.32%.

**Q.** What about the inhibition [6] of the same compound?
**A.** The inhibition was 5.82%.

**Q.** And the inhibition [7]?
**A.** The inhibition was 4.85%.

**Q.** And the inhibition [8]?
**A.** The inhibition was 3.47%.

**Q.** And the inhibition [9]?
**A.** Its inhibition is 3.52%.

**Q.** What about the inhibition [10] of the same compound?
**A.** The inhibition was 1.99%.

**Q.** What does the source list for `Cc1cc(O)cc(C)c1/C=C/c1cncc(-c2nn[nH]n2)c1`?
**A.** inhibition [1]: 11.2%; inhibition [2]: 5.57%; inhibition [3]: 41.3%; inhibition [4]: -1.14%; inhibition [6]: 7.69%; inhibition [7]: 10.1%; inhibition [8]: 7.48%; inhibition [9]: 8.79%; inhibition [10]: 4.51%

**Q.** Which results are given for `NS(=O)(=O)c1cccc(-c2ccc3c(NC(=O)C4CC4)n[nH]c3c2)c1`?
**A.** inhibition [1]: 15.4%; inhibition [2]: -2.48%; inhibition [3]: 6.25%; inhibition [4]: -1.92%; inhibition [5]: -0.84%; inhibition [6]: -1.67%; inhibition [7]: -2.14%; inhibition [8]: -2.01%; inhibition [9]: -2.08%; inhibition [10]: -7.61%
